Compound activity (PubChem BioAssay)
Sampled rows, rich in hits. Any-hit rate of the full collection: about 4%.
TWEAK Fn14 block – TWEAK-Fn14 signaling inhibition | AID 1159606 | inhibition, % at 10 µM | 360,000 tested, 2% active | TWEAK-stimulated Fn14 reporter cells, luciferase luminescence, 8 h; in the data active = inhibition above about 50%
HIF-2a block – blocks HIF-2a reporter activity | 786-0 RCC cells HIF-2a reporter, luciferase luminescence, overnight | inhibition, % at 18.8 µM | 360,000 tested, 0.72% active;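 active = inhibition of the luminescence signal of 40% or more relative to plate controls, in a single-dose primary screen at 18.75 µM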
Peg3 promoter – reduces Peg3 promoter-driven luciferase expression in HeLa; HeLa PEG-Prom luciferase reporter, luminescence, overnight; inhibition, % at 20 µM; 360,000 tested, 1.7% active; AID 588405;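 active = inhibition of at least 50% at 20 µM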
CF NFkB block – inhibitors of cystic fibrosis induced NF-kB; KKLEB NF-kB-GFP reporter, PAF-induced, GFP fluorescence overnight; inhibition, % at 5 µM; 360,000 tested, 0.86% active;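 active = at least 50% inhibition at 5 µM, scaled per plate between neutral and stimulator controls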;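 note: PAF is a Pseudomonas aeruginosa culture filtrate used as stimulus; plate controls were PAF-stimulated DMSO wells for no effect and unstimulated DMSO wells for full effect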
KKLEB tox – counter-screen for CF NF-kB inhibitors: cytotoxicity; KKLEB CF airway cells viability, ATPlite luminescence, overnight; hits give low values; cells stimulated with P. aeruginosa culture filtrate; activity change (cytotoxicity), % at 5 µM; 360,000 tested, 0.36% active;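 active = corrected activity change at or below -50% at 5 µM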
TROY NFkB inh – TROY signaling inhibition. inhibition, % at 10 µM. Q293 LMP1-TROYcd NF-kB luciferase reporter, 4 h. 360,000 tested, 0.98% active;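 active = compounds whose plate-normalised and pattern-corrected inhibition of the luciferase reporter signal at the single screening dose is 50% or more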
* hit, by the source's call.

`O=C(Nc1nc2c(s1)CCCC2)c1ccc(Br)s1` gave TWEAK Fn14 block 55*, HIF-2a block -327, Peg3 promoter -300, CF NFkB block -22, KKLEB tox 2 and TROY NFkB inh 6.
C=C1C(=O)[C@]23C[C@H]1CCC2[C@@]1(C)C(C[C@@H]3O)[C@](C)(C(=O)OC)CC[C@@H]1OC(C)=O (stereo not given in full) was read as TWEAK Fn14 block 96*, HIF-2a block 98*, Peg3 promoter 102*, CF NFkB block 89*, KKLEB tox -100* and TROY NFkB inh 37.
For CC(C)(C)c1cc(NC(=O)C2(C)CCN2C(=O)C2(c3ccccc3)CCCC2)no1 (stereo not given) the results were TWEAK Fn14 block 14, HIF-2a block 10, Peg3 promoter 20, CF NFkB block 23, KKLEB tox 11 and TROY NFkB inh -2.
`NC(=S)N=Nc1c(O)n(Cc2ccc(Br)cc2)c2ccccc12` gave TWEAK Fn14 block -5, HIF-2a block 35, Peg3 promoter 18, CF NFkB block 42, KKLEB tox -52* and TROY NFkB inh 20.
CCN1CCN(c2nc(-c3ccccn3)nc3ccccc23)CC1 was read as TWEAK Fn14 block -1, HIF-2a block 1, Peg3 promoter 21, CF NFkB block -8, KKLEB tox 16 and TROY NFkB inh 2.
CCn1c(/C=C/c2ccccc2)nc2ccccc21 was read as TWEAK Fn14 block 27, HIF-2a block -175, Peg3 promoter -137, CF NFkB block -11, KKLEB tox -53* and TROY NFkB inh -37.
`COC(=O)c1ccc(C(=S)NCC2(N(C)C)CCCCC2)cc1` gave TWEAK Fn14 block 13, HIF-2a block -3, Peg3 promoter -9, CF NFkB block -10, KKLEB tox 3 and TROY NFkB inh -12.
Cc1ccc(N(C(=O)Cn2nnc(-c3ccc(C)o3)n2)C(C(=O)NC2CCCC2)c2ccncc2)cc1 (stereo not given) was read as TWEAK Fn14 block 56*, HIF-2a block 1, Peg3 promoter 23, CF NFkB block -6, KKLEB tox 2 and TROY NFkB inh 6.
O=C(Nc1ccc(-c2nc3ccccc3s2)cc1)C1=COCCO1 was read as TWEAK Fn14 block 91*, HIF-2a block 16, Peg3 promoter 19, CF NFkB block -14, KKLEB tox -53* and TROY NFkB inh 77*.
For Cn1c2ccccc2c(=O)c2ccc(C#CC3(O)CCCCC3)cc21 the results were TWEAK Fn14 block 97*, HIF-2a block 3, Peg3 promoter 70*, CF NFkB block 48, KKLEB tox -42 and TROY NFkB inh 91*.
For COc1ccccc1NCC(=O)N/N=C/c1c(O)ccc2ccccc12 the results were TWEAK Fn14 block 36, HIF-2a block 9, Peg3 promoter 56*, CF NFkB block 9, KKLEB tox -17 and TROY NFkB inh 24.
`CCCOC(c1ccccc1)(c1ccc(C(F)(F)F)cc1)C(Oc1nc(C)cc(C)n1)C(=O)O` (stereo not given) gave TWEAK Fn14 block 61*, HIF-2a block 8, Peg3 promoter 27, CF NFkB block -6, KKLEB tox 0 and TROY NFkB inh 27.
Cc1ccccc1NC(=O)c1sc2nc3c(c(-c4ccco4)c2c1N)CCC3 was read as TWEAK Fn14 block 3, HIF-2a block -12, Peg3 promoter 6, CF NFkB block -4, KKLEB tox 0 and TROY NFkB inh -8.
COC(=O)C1=C(C)N(Cc2ccccc2)C(=NCc2cccc(C(F)(F)F)c2)N[C@H]1c1cccc(F)c1 was read as TWEAK Fn14 block -13, HIF-2a block 10, Peg3 promoter 100*, CF NFkB block 84*, KKLEB tox -97* and TROY NFkB inh -5.
`COC(=O)Cc1ccc(OC2(C)CCN(Cc3ccccc3OC(F)F)C2)cc1` (stereo not given) gave TWEAK Fn14 block 8, HIF-2a block 7, Peg3 promoter -7, CF NFkB block 29, KKLEB tox -25 and TROY NFkB inh 9.
`O=C(NN=Cc1cc(Cl)ccc1[N+](=O)[O-])c1ccco1` gave TWEAK Fn14 block -1, HIF-2a block -100, Peg3 promoter -80, CF NFkB block -5, KKLEB tox 17 and TROY NFkB inh -17.
`CC(=O)NC12CC3CC(C1)CC(C(=O)NCc1ccc(C)cc1)(C3)C2` gave TWEAK Fn14 block 26, HIF-2a block 9, Peg3 promoter 5, CF NFkB block 12, KKLEB tox 0 and TROY NFkB inh 1.
`CCOC(=O)[C@]12CCC=C1N(Cc1cccc3ccccc13)C(=O)[C@H](CC(=O)N1CCN(C(=O)C3CC3)CC1)C2` gave TWEAK Fn14 block 2, HIF-2a block 2 and TROY NFkB inh -14.
Screening COc1ccc(Cl)c2sc(N(CCN(C)C)C(=O)CCS(=O)(=O)c3ccc(C)cc3)nc12 returned TWEAK Fn14 block -3, HIF-2a block 2, Peg3 promoter 18, CF NFkB block 17, KKLEB tox -12 and TROY NFkB inh -51.
`CSc1cccc(NC(=S)N(CCCN2CCCC2)Cc2cccs2)c1` gave TWEAK Fn14 block -11, HIF-2a block 5, Peg3 promoter 1, CF NFkB block -8, KKLEB tox -10 and TROY NFkB inh 8.
For O=C(COC(=O)c1ccc(Cl)c(S(=O)(=O)N2CCCCCC2)c1)Nc1ccccc1 the results were TWEAK Fn14 block 23, HIF-2a block -87, Peg3 promoter -54, CF NFkB block 18, KKLEB tox -15 and TROY NFkB inh 58*.
For O=C(Nc1ccccc1)C1=C[C@@H](c2csc3ccccc23)C[C@@H](OCc2ccc(CO)cc2)O1 the results were TWEAK Fn14 block -16, HIF-2a block 9, Peg3 promoter 17, CF NFkB block 1, KKLEB tox -2 and TROY NFkB inh 76*.
Screening CCCc1cc(C(=O)O)c2ccccc2n1 returned TWEAK Fn14 block 8, HIF-2a block -6, Peg3 promoter 8, CF NFkB block -12, KKLEB tox 8 and TROY NFkB inh 20.
`NC(=O)CC(NC(=O)Cc1ccc(Br)cc1)c1ccc(N2CCC(Br)CC2)c([N+](=O)[O-])c1` (stereo not given) gave TWEAK Fn14 block -4, HIF-2a block -8, Peg3 promoter 27, CF NFkB block -28, KKLEB tox -15 and TROY NFkB inh 18.
`Cc1ccnc2nc(C(=O)OC(C)C(=O)NCc3ccccc3)nn12` (stereo not given) gave TWEAK Fn14 block 10, HIF-2a block 8, Peg3 promoter 5, CF NFkB block -4, KKLEB tox -2 and TROY NFkB inh 3.
CCOC(=O)N1CCN(C(=O)c2ccc(NS(C)(=O)=O)cc2)CC1 was read as TWEAK Fn14 block 17, HIF-2a block -8, Peg3 promoter -10, CF NFkB block -12, KKLEB tox 3 and TROY NFkB inh -2.
Fc1ccc(/C=N/NC(=S)Nc2ccc(Cl)cc2Cl)cc1 was read as TWEAK Fn14 block -4, HIF-2a block -70, Peg3 promoter 10, CF NFkB block 2, KKLEB tox -21 and TROY NFkB inh -16.
COc1cc(C(=O)O[C@H]2C/C(C)=C/CC[C@@]3(C)O[C@@H]3[C@H](O)[C@@H]2C(C)C)cc(OC)c1OC was read as TWEAK Fn14 block -21, HIF-2a block 21, Peg3 promoter 32, CF NFkB block -10, KKLEB tox 4 and TROY NFkB inh 9.
